These results are taken from PubChem BioAssay AID1224853 (National Center for Advancing Translational Sciences (NCATS), 2016).

Records with an inconclusive call do not appear. Calls of active or inactive are those of the source. The call rests on the fitted dose curve; in most records, active means well fitted inhibition curve with a large enough effect; inconclusive means small, poorly fitted or top-dose-only effect; inactive means no such curve, though single readings can be large or run the other way.

The test is described as follows: Confirmation assay for measurement of the activity of small molecule inhibitors on Zika virus induced Caspase-3 activity in human astrocytoma cells. The following applies: SNB-19 ZIKV-induced caspase-3/7, luminescence, 6 h; series mostly up to 46.1 µM; activity change, negative = inhibition: at the top concentration. A digest of the protocol:
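Percent inhibition of Zika-triggered caspase-3 activation is derived from luminescence, scaled between uninfected cells and infected cells. Astrocytoma SNB-19 cells receive compound one hour ahead of a 6 h infection at 2 FFU/cell.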
As to `CCCCC1C(=O)N(c2ccccc2)N(c2ccc(O)cc2)C1=O` (configuration not stated), the “activity change, negative = inhibition” value is 22.7% (inactive).
Turning to `CN1CC(=O)N2C(Cc3c([nH]c4ccccc34)[C@H]2c2ccc3c(c2)OCO3)C1=O` (some centres not stated), the “activity change, negative = inhibition” value is 1.76% (inactive).
As to `CC(=O)Oc1ccccc1C(=O)Nc1ncc([N+](=O)[O-])s1`, the Potency was 2.24 µM (active).
Take `CCC(C)SSc1ncc[nH]1` (configuration not stated): the “activity change, negative = inhibition” value was 1.05% (inactive).
Consider `COc1cccc(-c2cc(=O)c3ccccc3o2)c1N`, for which the Potency was 7.74 µM (active).
`CCOC1OC(=O)C[C@H]1NC(=O)[C@@H]1CCCN1C(=O)[C@@H](NC(=O)c1ccc(N)c(Cl)c1)C(C)(C)C` (some centres not stated): the “activity change, negative = inhibition” value is -20.4% (inactive).
On the same count and under the same terms, to `C=CCCCCCCCCC(=O)O` belongs -5.82% (inactive).
`Cc1cc(O)c2c(c1)C(=O)c1cc(O)cc(O)c1C2=O`: the Potency was 4.89 µM (active).
With `C[C@@H](N)c1ccc(C(=O)Nc2ccnc3[nH]ccc23)cc1`, the “activity change, negative = inhibition” value was -12% (inactive).
On to `Cc1cccc(/C=C/c2ccccc2)n1`, for which the Potency was 12.3 µM (active).
Take `O=C1NC(=O)C(=Cc2ccc(-c3ccc(F)cc3)o2)S1`: the Potency is 13.8 µM (active).
`CNC1[C@H](O)C(O[C@@H]2C(O)C(O[C@H]3O[C@H]([C@@H](C)NC)CC[C@H]3N)[C@@H](N)C[C@H]2N)OC[C@]1(C)O` (some centres not stated): the “activity change, negative = inhibition” value is 16.6% (inactive).
With `CCCCCCOc1ccccc1C(N)=O`, the “activity change, negative = inhibition” value is 8.7% (inactive).
The same measure, in the same setting: to `CN(C)c1ccc(N=NS(=O)(=O)O)cc1` belongs -21.5% [at 88.3 µM] (inactive).
As for `NC(=O)c1cccc2[nH]c(-c3ccc([C@H]4CCCN4)cc3F)nc12`, the Potency was 17.3 µM (active).
Turning to `Cc1nc(-c2ccc(OCC(C)C)c(C#N)c2)sc1C(=O)O`, the Potency was 2.45 µM (active).
For the compound `CCCCCCCCCCCC(=O)[O][Sn]([CH2]CCC)([CH2]CCC)[O]C(=O)CCCCCCCCCCC`, the “activity change, negative = inhibition” value was 4.51% (inactive).
